Source: PubChem (several laboratories)
NALP1 yeast inh = NALP1 inhibition; S. cerevisiae NALP1/ASC/caspase-1 growth, X-gal OD620, 72 h; inhibition, % at 10 µM; AID 2071; 280,000 tested, 0.61% active; in the data active means inhibition mostly above about 24%, no sharp cut-off; inactive means mostly below about 32%
GASC-1 inh = blocks human GASC-1 demethylase activity; 330,000 tested, 0.069% active; inhibition, % at 2.35 µM; Q9H3R0; GST-JMJD2C(1-420) H3K9me3 demethylation, DELFIA europium;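 active means more than half of a compound's replicate wells show inhibition beyond 50%, single wells judged on their own value; inconclusive means some, but no more than half, of replicates pass 50% inhibition; inactive means no replicate passes 50% inhibition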;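 further: signal counts dimethyl H3K9 product captured on neutravidin plate; 0% = median of DMSO wells and 100% = 0.3 times that DMSO median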
NLRP3 yeast inh = blocks the NALP3 inflammasome reconstituted in yeast; Yeast reconstituted NLRP3/ASC/caspase-1, beta-gal luminescence, 24 h; inhibition, % at 10 µM; 330,000 tested, 0.39% active;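 active means inhibition of 50% or more; inactive means inhibition below 50%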;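 further: plate controls were induced DMSO wells for no effect and uninduced yeast grown without galactose for full effect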
HDAC3 inh = blocks human histone deacetylase 3; recombinant HDAC3, fluorogenic peptide/trypsin coupled, fluorescence; inhibition, % at 8.3 µM; 320,000 tested, 0.15% active; AID 2718; in the data active means inhibition above about 26%, passing the limit was not always enough; inconclusive means no clear call, values can overlap the other calls
Target sequence (O15379 whole entry, looked up): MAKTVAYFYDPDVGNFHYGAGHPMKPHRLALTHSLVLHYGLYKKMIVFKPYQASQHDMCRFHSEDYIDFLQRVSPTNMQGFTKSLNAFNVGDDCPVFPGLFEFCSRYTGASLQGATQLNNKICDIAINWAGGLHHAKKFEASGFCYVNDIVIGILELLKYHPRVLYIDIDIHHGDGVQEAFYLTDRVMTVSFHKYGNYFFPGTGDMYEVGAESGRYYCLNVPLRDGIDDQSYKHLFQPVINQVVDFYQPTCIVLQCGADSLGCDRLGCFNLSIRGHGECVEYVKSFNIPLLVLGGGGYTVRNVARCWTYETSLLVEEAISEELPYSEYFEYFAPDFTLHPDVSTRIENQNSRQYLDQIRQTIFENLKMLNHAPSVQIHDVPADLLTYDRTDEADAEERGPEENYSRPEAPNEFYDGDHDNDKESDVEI
Efflux pump mplx = antifungal efflux pump inhibition, Nile Red retention | S. cerevisiae Candida pump triplex | inhibition, % at 10 µM | 330,000 tested, 0.44% active | AID 485275;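 active means plate passing quality check with inhibition over a set limit, or well fluorescence over plate mean plus 4 SD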;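 further: Nile Red retained in pooled yeast measured as flow cytometry median fluorescence; 0% = buffer negative control and 100% = Enniatin B positive control; higher means more Nile Red kept so more efflux inhibition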
PolyA inhibitor = yeast polyadenylation inhibition; S. cerevisiae SKY197-pL101 polyadenylation reporter, beta-gal luminescence; efflux-impaired pdr1/pdr3 knockout yeast; score 100 = 6 SD above DMSO; activity score, % at 12 µM; 300,000 tested, 0.02% active;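 active means lowest replicate activity score at least 50, where 100 means six control SD above control mean; inconclusive means lowest score under 50 but half or more replicates reach 50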;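 further: yeast exposed to compound for 9 h at 30 °C; higher score means more reporter readthrough which indicates perturbed polyadenylation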
An asterisk follows results filed as active; i = inactive; ? = inconclusive; . = not tested or not shown. Most compounds without a hit are left out; they make up all but 1.5% or so of the library.

SMILES	NALP1 yeast inh	GASC-1 inh	NLRP3 yeast inh	HDAC3 inh	Efflux pump mplx	PolyA inhibitor
O=C(c1ccc(F)cc1)N1CCCC(C(=O)N2CCN(c3ccccc3)CC2)C1 (centres undefined)	-15	12	13	-3	0	2
Clc1ccc(Nc2ccc(NCc3ccccc3)nn2)cc1	72*	25	35	1	0	-12
O=C(Nc1ccc([N+](=O)[O-])cc1)C1CC1(c1ccccc1)c1ccccc1 (centres undefined)	19	2	6	2	0	16
CC1Oc2cc3oc4c(O)c(O)ccc4c(=O)c3c(O)c2C1(C)C (centres undefined)	.	0	11	9	0	-21
COc1ccc(S(=O)(=O)N2CCCC(C(=O)NC3CCCCC3)C2)cc1 (centres undefined)	34*	2	10	-3	0	15
O=C(NC1CCCc2ccccc21)c1ccc(Br)cc1 (centres undefined)	15	58*	23	5	0	-2
NC1=NC(=O)/C(=C/C=C/c2cccs2)S1	.	-5	0	2	0	14
COc1ccc(N=C2SC(C(=O)Nc3ccc(OC)cc3)CC(=O)N2CCN2CCOCC2)cc1 (centres undefined)	30	31	-6	13	0	-1
CCN(CC)CCCN(C(=O)c1ccco1)c1nc(-c2ccc(C)cc2)cs1	16	-6	15	2	0	-3
CC(C)c1nc2ccccn2c1NC1CCCCC1	24*	12	20	2	0	7
Cc1ccccc1Nc1nnc(SCc2cc(=O)n3ccsc3n2)s1	27*	-11	-1	0	0	6
Cc1c(C(=O)N(CCO)Cc2ccccc2)oc2c(F)cccc12	-4	2	23	3	0	-9
COC1CCN(C(=O)c2cc(COc3ccc(-n4cncn4)cc3)on2)CC1	17	1	9	-5	0	8
CC(=O)OCC1O[C@@H](O[C@@H]2C[C@H]3C(C)(C)[C@H](OC(C)=O)CC[C@]3(C)[C@H]3CC[C@]45C[C@]4(CC[C@H]5[C@@H](C)C[C@@H](O)[C@H](O)C(C)(C)O)[C@@]32C)[C@H](O)[C@@H](O)[C@@H]1O (some centres undefined)	1	-3	1	42*	0	-5
Cc1ccc(Cn2nnc3c(=O)[nH]c(C4CCN(S(=O)(=O)c5cc(C)ccc5C)CC4)nc32)cc1	-9	-6	13	?	0	15
Cc1ccc(NC2=C(NC(=O)c3ccccc3)C(=O)c3ccccc3C2=O)cc1Cl	65*	-10	49	9	0	-4
CCOc1cc(/C=C2\C(=N)N3N=C(S(=O)(=O)CC)SC3=NC2=O)ccc1OC(=O)c1ccco1	-25	11	-6	9	0	-1
O=C(Nc1ccc2nc3n(c(=O)c2c1)CCCCC3)c1c(F)ccc([N+](=O)[O-])c1F	19	3	29	1	1	2
Cn1cnc(S(=O)(=O)NC2CCN(Cc3c(F)cccc3Cl)CC2)c1	6	0	1	-10	0	5
Cc1ccc(-n2nnnc2CNC(=O)c2ccc3c(c2)OCO3)cc1C	20	5	1	3	0	3
OC(CSc1c(Cl)cccc1Cl)CN1CCN(c2ccccc2F)CC1 (centres undefined)	60*	-2	22	-3	0	7
CCCc1c(C(=O)OCC)[nH]c2c1C(=O)CCC2	43*	15	-1	-3	0	19
CCC(C)c1c(O)nc(SCC(=O)c2ccccc2)[nH]c1=O (centres undefined)	-15	7	6	33*	0	-6
O=C(/C=C/Nc1nccs1)C(F)(F)Cl	10	3	16	54*	0	0
COc1ccc(CCNC(=O)CN(Cc2ccc(Cl)cc2)S(C)(=O)=O)cc1OC	28*	-1	1	1	0	-2
SMILES	NALP1 yeast inh	GASC-1 inh	NLRP3 yeast inh	HDAC3 inh	Efflux pump mplx	PolyA inhibitor
COc1cc(C=Nc2cccc(C)c2)c(O)c([N+](=O)[O-])c1	49*	5	7	9	0	-16
Nc1nn2c(-c3ccccc3)cc(=O)[nH]c2c1N=Nc1ccc(O)cc1	14	51*	18	4	0	-14
COc1ccc(S(=O)(=O)NCCSCc2ccco2)cc1	34*	7	5	3	0	4
Cc1ccc2nc(-c3ccncc3)cc(-c3ccccc3)c2c1	34*	-4	13	3	0	-35
CCc1c(O)nc(SCC(=O)Nc2ccc(Br)cc2)n(-c2ccc(C)cc2)c1=O	35*	-18	8	3	0	22
CCOC(=O)c1[nH]ncc1CN1CCCC(C(=O)c2cc(Cl)ccc2OC)C1 (centres undefined)	33*	3	10	4	0	10
Cc1cc(C)cc(N2C(=O)CC(Sc3nnnn3-c3ccccc3)C2=O)c1 (centres undefined)	43*	-2	33	0	0	3
COC(=O)COc1ccc(-c2ccccc2)cc1C=O	20	-1	16	-4	0	19
CN1CCN(C(=O)C2CCC(=O)N(Cc3cccc(C(F)(F)F)c3)C2)CC1 (centres undefined)	32*	-6	2	-1	0	3
CC(C)c1ccccc1OCC(=O)NN1C(=O)c2ccccc2C1=O	42*	-5	-1	6	0	-26
Cn1c(SCC(=O)Nc2ccc3c(c2)n(C)c(=O)n3C)nnc1-c1ccncc1	-5	.	-7	4	0	7
O=C(O)c1cc2nc3c(c(C(F)(F)F)n2n1)CCc1ccccc1-3	23	-7	-9	4	0	-9
O=C(CN1CCN(c2ccccc2)CC1)Nc1c(C(=O)C2CC2)oc2ccccc12	-5	-2	19	-1	0	11
C=Cc1ccc(CSc2cc(C)nc3nc(C)nn23)cc1	.	2	0	31*	0	5
O=C(NCCCN1CCN(CCCNC(=O)c2ccc3c(c2)OCO3)CC1)c1ccc2c(c1)OCO2	28*	3	5	10	0	12
COc1ccc(/C=C(/C#N)C(=O)Nc2cccnc2)cc1OC	24	14	9	-2	0	-3
C[C@H](CO)N1C[C@H](C)[C@@H](CN(C)S(=O)(=O)c2cn(C)cn2)Oc2c(NC(=O)Nc3ccc4c(c3)OCO4)cccc2C1=O	.	19	4	-3	0	.
COc1ccc(C(c2c(C)[nH]n(-c3ccccc3)c2=O)c2c(C)[nH]n(-c3ccccc3)c2=O)cc1OC	24	-9	-9	4	0	-4
CCOc1ccc(S(=O)(=O)NCCc2ccccn2)cc1	.	7	15	5	0	.
CCOc1ccc(NC(=S)N2CCC(NC(=O)c3ccccc3C)CC2)cc1	11	-2	16	2	0	-4
O=C(Nc1cccc(N=Cc2cc(Br)cc(Br)c2O)c1)c1ccco1	65*	8	.	0	0	-56
